Experimental findings from PubChem BioAssay (EPA / NIEHS) are described below.

Inconclusive results are not listed. Active and inactive are the calls of the source. The calls were made as follows, unless noted: active = hit-call score of the fitted dose curve at least 0.9, where 1 is the maximum; inactive = score below 0.9.

Assay [1] is described as follows: ACEA_ER_80hr: ACEA Biosciences xCELLigence Real-Time Cell Analysis on Estrogen Receptor Agonism for Proliferation (AID 2282667; active = hit-call score of the fitted dose curve at least 0.9, where 1 is the maximum). The note with it: T47D proliferation, impedance (xCELLigence), 80 h. The method in brief: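 T-47D cells monitored by electrical impedance (xCELLigence) with compound present throughout; 80 h timepoint, positive-direction fitting versus DMSO. Eight-point 1:4 dilutions from 100 uM final, duplicate plates.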

Assay [2] in a line: APR_HepG2_CellCycleArrest_24hr: Apredica 24-hour HepG2 Assay for Cell Cycle Arrest (AID 2282905).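 Also: cell cycle arrest scored as ratio of 2N to 4N nuclear DNA content.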 To be noted: imaging, actives raise or lower the signal. The gist of the method:
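After 24 h exposure at 0.39–200 uM in 0.5% DMSO, fixed cells received Hoechst 33342 staining. Imaging quantified per-nucleus DNA content; gain or loss fitted against DMSO controls.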

Assay [3] is described as follows: APR_HepG2_NuclearSize_24hr: Apredica 24-hour HepG2 Assay for Nuclear Size (AID 2282907). To be noted: high-content imaging, actives raise or lower the signal. The gist of the method: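 Nuclear size from Hoechst 33342-stained, formaldehyde-fixed HepG2 nuclei imaged by high-content microscopy, after 24 h dosing at ten concentrations from 0.39 to 200 uM in 0.5% DMSO; gain or loss relative to DMSO baseline.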

The nature of assay [4]: APR_HepG2_CellLoss_24hr: Apredica 24-hour HepG2 Assay for Cell Loss (AID 2282908).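 As to AC50: fit in both directions so a hit may be cell loss or gain.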 To be noted: high-content imaging. The gist of the method: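 Nuclei stained with Hoechst 33342 after formaldehyde fixation (3.7%) were imaged at 20x to count cells. Exposure lasted 24 hr, at ten concentrations from 0.39 to 200 uM in duplicate, with 0.5% v/v DMSO. Fit bidirectional, relative to DMSO.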

A short description of assay [5]: APR_HepG2_MicrotubuleCSK_24hr: Apredica 24-hour HepG2 Assay for Microtubule CSK Stabilty (AID 2282909). The note with it: HepG2 microtubule cytoskeleton imaging, actives raise or lower the signal. The method in brief: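 Fixed HepG2 cells were stained for alpha-tubulin and imaged after 24 hr exposure to ten concentrations spanning 0.39–200 uM in 0.5% DMSO. Signal change was fitted in both directions relative to DMSO; taxol was the positive control.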

Assay [6] in a line: APR_HepG2_MitoticArrest_24hr: Apredica 24-hour HepG2 Assay for Mitotic Arrest (AID 2282910). To be noted: high-content imaging, actives raise or lower the signal. The gist of the method:
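High-content imaging of fixed HepG2 cells labeled with Hoechst 33342 and anti-phospho-histone H3, after 24 h treatment. Ten concentrations 0.39 to 200 uM in duplicate, final DMSO 0.5%; changes fitted both directions relative to DMSO.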

Assay [7] in a line: APR_HepG2_MitoMembPot_24hr: Apredica 24-hour HepG2 Assay for Mitochondrial Membrane Potential (AID 2282911). The note with it: imaging, actives raise or lower the signal. The gist of the method:
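HepG2 cells exposed 24 h to 0.39–200 uM compounds in duplicate, 0.5% v/v DMSO final. MitoTracker Red CMXRos 250 nM loaded 30 min before formaldehyde fixation; high-content imaging at 20x, bidirectional fit versus DMSO.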

Assay [8] can be described thus: APR_HepG2_MitoMass_24hr: Apredica 24-hour HepG2 Assay for Mitochondrial Mass (AID 2282912). To be noted: high-content imaging, actives raise or lower the signal. The gist of the method: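 Endpoint is MitoTracker Red CMXRos (250 nM, 30 min, pre-fixation) intensity from 20x high-content imaging, nuclei located by Hoechst. Human HepG2 cells received ten concentrations from 0.39 to 200 uM in 0.5% DMSO for 24 hr, duplicate wells. Bidirectional fit relative to DMSO.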

Assay [9] can be described thus: APR_HepG2_p53Act_24hr: Apredica 24-hour HepG2 Assay for p53 Activation (AID 2282913).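 Also: p53 protein immunofluorescence averaged per cell in HepG2 with Hoechst nuclei.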 To be noted: high-content imaging, actives raise or lower the signal. The method in brief:
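HepG2 cells exposed 24 h to compounds at 0.39–200 uM in duplicate, 0.5% v/v DMSO final; fixed, permeabilized, stained with anti-p53 antibody and Hoechst 33342; fluorescence imaging; bidirectional curve fit versus DMSO.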

A short description of assay [10]: APR_HepG2_CellCycleArrest_72hr: Apredica 72-hour HepG2 Assay for Cell Cycle Arrest (AID 2282914). The note with it: high-content imaging, actives raise or lower the signal. The gist of the method: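 HepG2 cells exposed 72 h in duplicate to 0.39–200 uM compound, 0.5% DMSO final. Formaldehyde-fixed, Hoechst 33342-stained nuclei imaged at 20x, six fields per well; DNA content per valid cell quantified by cell-cycle image analysis, bidirectional fit versus DMSO.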

A short description of assay [11]: APR_HepG2_CellLoss_72hr: Apredica 72-hour HepG2 Assay for Cell Loss (AID 2282915). The note with it: high-content imaging. The gist of the method: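 Cell number comes from Hoechst 33342-labelled nuclei, imaged at 20x after 3.7% formaldehyde fixation. Dosing was 0.39–200 uM, ten concentrations in duplicate, 0.5% DMSO final, for 72 h. Bidirectional fit relative to DMSO baseline.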

A short description of assay [12]: APR_HepG2_P-H2AX_72hr: Apredica 72-hour HepG2 Assay for H2AX Phosphorylation (AID 2282916).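 Also: phospho-histone H2A.x immunostain intensity per cell marking DNA damage.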 To be noted: imaging, actives raise or lower the signal. The gist of the method:
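Phospho-histone H2A.x immunofluorescence, multiplexed with Hoechst and c-Jun, quantified by high-content imaging. Compounds applied to HepG2 for 72 h across ten concentrations (0.39–200 uM, 0.5% DMSO), in duplicate; DMSO baseline.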

Assay [13] in a line: APR_HepG2_MitoMembPot_72hr: Apredica 72-hour HepG2 Assay for Mitochondrial Membrane Potential (AID 2282917). To be noted: imaging, actives raise or lower the signal. The method in brief: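 Membrane potential read by MitoTracker Red CMXRos (250 nM, 30 min, pre-fixation) fluorescence imaging of HepG2 after 72 hr exposure. Ten concentrations, 0.39–200 uM, duplicate wells, 0.5% DMSO; fitted in both directions against DMSO baseline.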

The nature of assay [14]: APR_HepG2_MitoticArrest_72hr: Apredica 72-hour HepG2 Assay for Mitotic Arrest (AID 2282918). The note with it: high-content imaging, actives raise or lower the signal. The gist of the method: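 HepG2 cells treated 72 h at 0.39–200 uM, 0.5% DMSO final; formaldehyde-fixed, stained with Hoechst 33342 and phospho-histone H3 antibody, imaged by high-content fluorescence; bidirectional fit versus DMSO.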

The nature of assay [15]: APR_HepG2_MicrotubuleCSK_72hr: Apredica 72-hour HepG2 Assay for Microtubule CSK Stabilty (AID 2282919). To be noted: HepG2 microtubule cytoskeleton, high-content imaging, actives raise or lower the signal. The method in brief: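 High-content imaging of alpha-tubulin staining in fixed HepG2 cells after 72 hr treatment with ten concentrations from 0.39 to 200 uM (0.5% DMSO). Fitting was bidirectional against DMSO; taxol served as positive control.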

Assay [16] is described as follows: APR_HepG2_P-H2AX_24hr: Apredica 24-hour HepG2 Assay for H2AX Phosphorylation (AID 2282920). To be noted: high-content imaging, actives raise or lower the signal. The gist of the method:
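HepG2 cells dosed 24 h at 0.39–200 uM (10 points, duplicate, 0.5% DMSO final). Formaldehyde-fixed and permeabilized, then immunostained for phospho-H2A.x with Hoechst. Fluorescence quantified by high-content imaging, fitted bidirectionally versus DMSO.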

Assay [17] is described as follows: APR_HepG2_StressKinase_72hr: Apredica 72-hour HepG2 Assay for Stress Kinase (AID 2282921). The note with it: HepG2 stress kinase (phospho-c-Jun) imaging, actives raise or lower the signal. The gist of the method: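 Stress kinase signal is phospho-c-Jun immunofluorescence (1:500 primary, Cy3 secondary) in fixed, permeabilized human HepG2 cells imaged at 20x. Exposure lasted 72 hr over ten concentrations from 0.39 to 200 uM, 0.5% DMSO, in duplicate. Bidirectional fit versus DMSO.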

A short description of assay [18]: APR_HepG2_p53Act_72hr: Apredica 72-hour HepG2 Assay for p53 Activation (AID 2282923).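 Also: average cellular p53 protein immunofluorescence intensity in HepG2 cells.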 To be noted: high-content imaging, actives raise or lower the signal. The method in brief:
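After 72 h with compound (ten points, 0.39 to 200 uM, final DMSO 0.5% v/v), fixed HepG2 cells were labelled with sheep anti-p53 and Hoechst 33342 and imaged; gain or loss versus DMSO scored.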

Assay [19] in a line: APR_HepG2_MitoMass_72hr: Apredica 72-hour HepG2 Assay for Mitochondrial Mass (AID 2282924).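 Also: MitoTracker Red CMXRos stain intensity per cell imaged as mitochondrial mass.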 The note with it: high-content imaging, actives raise or lower the signal. The gist of the method:
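Readout is imaged MitoTracker Red (250 nM, 30 min, pre-fixation) signal, fitted bidirectionally against DMSO baseline. Human HepG2 liver cells received compound 0.39–200 uM in duplicate for 72 hr, final DMSO 0.5%.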

Consider `CCN(CC)CCNc1ccc(CNC=O)c2sc3ccc(OC)cc3c(=O)c12`, for which the molecule was classed as inactive in assay [1], in [3], in [5], in [7], in assay [12] and in [13]. Moreover, the molecule was classed as inactive in [15], in [17], in assay [18] and in [19]. For the same molecule, the AC50 in assay [2] was 5.68 µM (active); in assay [4] it was 60.2 µM (active); in [6], 7.05 µM (active); in [8] it was 32.6 µM (active); in [9], 2.62 µM (active); in [10], 6.28 µM (active). Moreover, the figures for the AC50 in [11], in assay [14] and in assay [16] were 7.4 µM (active), 5 µM (active) and 5.94 µM (active), respectively.
In the case of `CC(C)(C)c1ccc(O)c(C(C)(C)C)c1`, the result in assay [1], in assay [2], in [3], in assay [5], in assay [6] and in [8] was inactive. In addition, the outcome in assay [9], in assay [10], in assay [13], in [14], in assay [15] and in assay [19] was inactive. In addition, the AC50 in assay [4] is 38.5 µM (active); in assay [7], 8.96 µM (active); in assay [11], 66 µM (active); in [12], 36.5 µM (active); in assay [16], 42.8 µM (active); in [17] it was 56.6 µM (active). In addition, the AC50 in assay [18] is 20.3 µM (active).
Turning to `CC[C@H](C)[C@@H](C(=O)O)n1sc2ccccc2c1=O`, the molecule was called inactive in [1], in [2], in [3], in assay [4], in [5] and in assay [6]. Moreover, the result in assay [8], in [9], in [10], in assay [11], in [12] and in [13] was inactive. Further, the result in assay [14], in assay [15], in [16], in [17], in assay [18] and in assay [19] was inactive. The half-maximal activity concentration (AC50) in [7] was 100 µM (active).
Regarding `COc1cc(CCC(=O)CC(=O)CCc2ccc(O)c(OC)c2)ccc1O`, the molecule was classed as inactive in assay [1], in [2], in assay [3], in [4], in assay [5] and in assay [6]. The outcome in [7], in assay [8], in assay [9], in assay [10], in [11] and in [13] was inactive. Besides, the outcome in assay [15], in assay [16], in [17] and in assay [19] was inactive. Further, the AC50 in assay [12] was 96.6 µM (active); in assay [14] it was 166 µM (active); in assay [18], 145 µM (active).
With `CC(=O)CC(C)(C)O`, the AC50 in [1] is 16.2 µM (active); in assay [2] it was 0.0392 µM (active); in [4], 19.8 µM (active); in [5] it was 0.0415 µM (active); in [6], 0.0402 µM (active); in assay [8], 8.56 µM (active). Besides, the AC50 in assay [9] was 0.106 µM (active); in assay [10] it was 32.1 µM (active); in [11], 11 µM (active); in [12], 0.032 µM (active); in assay [14], 0.45 µM (active); in assay [15] it was 0.0173 µM (active). For the same molecule, the values for the AC50 in [16] and in assay [18] were 19.8 µM (active) and 0.0395 µM (active), respectively. Further, the outcome in assay [3], in assay [7], in assay [13], in assay [17] and in [19] was inactive.
As for `CCCCCCCCC(=O)O`, the call in [1], in [2], in [3], in assay [4], in assay [5] and in [6] was inactive. For the same molecule, the molecule was classed as inactive in assay [7], in assay [8], in [9], in assay [10], in [11] and in [12]. The molecule was classed as inactive in [13], in assay [14], in [15], in assay [16], in assay [17] and in assay [18]. For the same molecule, the outcome in assay [19] was inactive.
`Cc1cc(C)c(O)c(C)c1`: the molecule was classed as inactive in [1], in assay [2], in assay [3], in assay [4], in assay [5] and in assay [6]. Moreover, the molecule was called inactive in [7], in assay [8], in assay [9], in [10], in [11] and in [12]. Moreover, the call in [13], in assay [14], in assay [15], in [16], in [17] and in assay [18] was inactive. Further, the result in assay [19] was inactive.
As for `C=C(C)C(=O)OCCC(F)(F)C(F)(F)C(F)(F)C(F)(F)C(F)(F)C(F)(F)F`, the result in assay [1], in assay [2], in assay [3], in [4], in assay [5] and in [6] was inactive. The outcome in assay [7], in assay [8], in assay [9], in assay [10], in [11] and in [12] was inactive. Besides, the molecule was classed as inactive in assay [13], in assay [14], in assay [15], in [16], in assay [17] and in [18]. Moreover, the result in [19] was inactive.
